This passage reports composite z-score and z-score results from PubChem BioAssay.

Experiment [1] in a line: anti-His antibody binders, primary screen, artefact control for SMM control protein annotation, biochemical, small-molecule microarray, 635 nm fluorescence (AID 1128).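 Note: score merges feature fluorescence with signal-to-noise for each printed compound spot.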 The note with it: anti-His Alexa647 antibody binding, higher = more signal.
In experiment [2] the test system is Human papillomavirus type 1a E7 protein (residues 1-88). The experiment can be described thus: HPV1a E7 small-molecule binders, primary screen, biochemical, small-molecule microarray, residues 1-88, 635 nm (AID 1129). The note with it: small-molecule microarray binding, fluorescence 635 nm; higher = more signal.
The target in experiment [3] is Focal adhesion kinase 1 (Homo sapiens) (UniProt Q05397). The experiment can be described thus: small-molecule microarray binders of FAK, primary screen, biochemical, 635/667 nm fluorescence, BSA, DTT (AID 1130).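 Note: composite of spot emission at 667 nm and signal to noise over triplicate slides.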 The following applies: PTK2 binding, 635 nm fluorescence, higher = more signal.
Sequence of Focal adhesion kinase 1 (Homo sapiens) (Q05397 whole entry, looked up): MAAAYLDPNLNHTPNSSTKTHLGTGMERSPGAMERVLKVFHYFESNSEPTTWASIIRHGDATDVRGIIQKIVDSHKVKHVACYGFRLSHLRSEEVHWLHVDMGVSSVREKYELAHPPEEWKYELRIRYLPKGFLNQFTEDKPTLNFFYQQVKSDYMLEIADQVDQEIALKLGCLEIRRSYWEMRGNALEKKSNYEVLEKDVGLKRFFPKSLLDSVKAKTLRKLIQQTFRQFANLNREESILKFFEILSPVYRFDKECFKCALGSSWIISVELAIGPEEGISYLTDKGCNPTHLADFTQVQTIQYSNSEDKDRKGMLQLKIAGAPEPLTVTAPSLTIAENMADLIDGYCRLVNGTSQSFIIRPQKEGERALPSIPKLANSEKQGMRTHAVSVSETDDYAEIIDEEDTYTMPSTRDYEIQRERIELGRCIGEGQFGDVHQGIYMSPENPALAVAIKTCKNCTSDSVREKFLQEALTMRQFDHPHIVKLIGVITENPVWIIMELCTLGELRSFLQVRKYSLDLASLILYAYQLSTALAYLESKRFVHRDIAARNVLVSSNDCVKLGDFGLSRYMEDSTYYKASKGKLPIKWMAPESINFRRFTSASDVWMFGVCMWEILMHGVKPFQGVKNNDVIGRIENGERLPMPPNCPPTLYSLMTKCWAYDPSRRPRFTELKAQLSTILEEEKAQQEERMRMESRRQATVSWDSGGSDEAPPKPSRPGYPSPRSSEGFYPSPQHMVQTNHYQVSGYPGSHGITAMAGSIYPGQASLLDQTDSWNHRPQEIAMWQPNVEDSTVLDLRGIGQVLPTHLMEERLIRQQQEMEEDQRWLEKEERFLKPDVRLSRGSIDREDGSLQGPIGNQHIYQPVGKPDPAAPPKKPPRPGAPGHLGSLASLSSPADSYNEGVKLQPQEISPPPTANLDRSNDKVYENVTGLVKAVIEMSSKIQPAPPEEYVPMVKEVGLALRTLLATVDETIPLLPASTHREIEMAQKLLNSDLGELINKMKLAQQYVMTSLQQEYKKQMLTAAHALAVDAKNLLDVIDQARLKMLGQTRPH
Experiment [4] deals with Fibrinogen (Alexa647-labelled). As to the kind of experiment: fibrinogen binders on compound microarrays, profiling panel, artefact control for SMM control-protein annotation, biochemical, small-molecule microarray, 635/667 nm fluorescence (AID 1131).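 Note: z-score merges 667 nm fluorescence with per-spot signal-to-noise over triplicate slides.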 The note with it: fibrinogen-A647 binding fluorescence, higher = more signal.
For experiment [5], the target named is Follistatin (Homo sapiens) (UniProt P19883). The experiment can be described thus: follistatin binders on small-molecule microarrays, primary screen, biochemical, small-molecule microarray, 635/667 nm fluorescence (AID 1132). The note with it: FST binding, 635 nm fluorescence, higher = more signal.
Sequence of Follistatin (Homo sapiens) (P19883 whole entry, looked up): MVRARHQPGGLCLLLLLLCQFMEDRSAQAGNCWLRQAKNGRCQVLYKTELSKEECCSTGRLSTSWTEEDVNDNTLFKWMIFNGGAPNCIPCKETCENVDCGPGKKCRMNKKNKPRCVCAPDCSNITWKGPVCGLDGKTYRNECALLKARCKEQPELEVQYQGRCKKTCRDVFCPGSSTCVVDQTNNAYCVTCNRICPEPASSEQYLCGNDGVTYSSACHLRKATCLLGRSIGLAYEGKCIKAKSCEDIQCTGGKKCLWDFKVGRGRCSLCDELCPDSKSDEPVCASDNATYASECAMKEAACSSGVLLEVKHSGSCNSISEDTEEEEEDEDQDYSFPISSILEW
For experiment [6], the target named is Fibroblast growth factor 2 (Homo sapiens) (UniProt P09038). The experiment can be described thus: FGF2 binders on small-molecule microarrays, primary screen, biochemical, small-molecule microarray, 635/667 nm fluorescence (AID 1133). The following applies: small-molecule microarray binding, FGF2, fluorescence 635/667; higher = more signal.
Sequence of Fibroblast growth factor 2 (Homo sapiens) (P09038 whole entry, looked up): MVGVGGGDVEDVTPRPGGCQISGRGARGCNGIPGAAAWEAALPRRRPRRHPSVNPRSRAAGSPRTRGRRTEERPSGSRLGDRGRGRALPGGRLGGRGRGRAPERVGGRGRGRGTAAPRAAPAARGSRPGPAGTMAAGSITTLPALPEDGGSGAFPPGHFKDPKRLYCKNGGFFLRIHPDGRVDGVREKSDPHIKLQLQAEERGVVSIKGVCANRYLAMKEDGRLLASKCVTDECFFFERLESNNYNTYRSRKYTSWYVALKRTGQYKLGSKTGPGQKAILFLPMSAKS
A short description of experiment [7]: mitochondrial membrane potential change in A549 cells, profiling panel, cell-based, JC-1 fluorescence, basal, 24 h, 100 nL (AID 1138).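 Note: A549 lung adenocarcinoma cells under basal conditions with no added stimulus; test concentration not given here.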 The note with it: higher = more signal.
The subject of the next experiment is Lefty1. The experiment can be described thus: Lefty1 binders on small-molecule microarrays, primary screen, biochemical, small-molecule microarray, 635/667 nm fluorescence (AID 1139). The note with it: small-molecule microarray binding, fluorescence 635/667; higher = more signal.
The test system of experiment [8] is wheat germ agglutinin (Triticum aestivum), Alexa647-labelled. As to the kind of experiment: wheat germ agglutinin binders on compound microarrays, profiling panel, artefact control for SMM control-protein annotation, biochemical, small-molecule microarray, 635/667 nm fluorescence (AID 1140).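 Note: score merges 667 nm feature emission with signal to noise over triplicate slides.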 The following applies: WGA-A647 binding, 635 nm fluorescence, higher = more signal.

Experiment [9] has as its target Luciferin 4-monooxygenase (Photinus pyralis) (UniProt P08659). As to the kind of experiment: firefly luciferase enzyme inhibitors, primary screen, biochemical, luminescence, purified enzyme, 2006 set (AID 1141).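 Note: cell-free assay with purified firefly luciferase at 100 ng per well in PBS; test concentration not given here.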 The following applies: SteadyGlo luminescence, 30 min, higher = more signal, called active from +8 up or from −8 down.

Activity calls are given as the source filed them.

Sequence of Luciferin 4-monooxygenase (Photinus pyralis) (P08659 whole entry, looked up): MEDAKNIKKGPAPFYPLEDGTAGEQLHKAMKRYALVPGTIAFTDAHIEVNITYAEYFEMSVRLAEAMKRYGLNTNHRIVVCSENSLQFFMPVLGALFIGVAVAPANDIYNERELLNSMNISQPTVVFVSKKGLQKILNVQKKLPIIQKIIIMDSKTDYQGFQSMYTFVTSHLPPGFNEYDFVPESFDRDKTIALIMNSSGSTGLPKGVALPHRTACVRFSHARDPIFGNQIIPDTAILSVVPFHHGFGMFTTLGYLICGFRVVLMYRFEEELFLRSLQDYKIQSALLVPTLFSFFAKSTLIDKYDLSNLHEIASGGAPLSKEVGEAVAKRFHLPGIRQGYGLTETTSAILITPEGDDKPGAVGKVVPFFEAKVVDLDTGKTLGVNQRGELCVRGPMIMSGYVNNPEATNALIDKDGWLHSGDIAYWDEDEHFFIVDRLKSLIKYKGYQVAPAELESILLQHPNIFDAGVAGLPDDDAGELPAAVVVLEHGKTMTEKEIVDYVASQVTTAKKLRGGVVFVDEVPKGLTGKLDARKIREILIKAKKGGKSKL

Take `CCOC(=O)C[C@H]1[C@H](OC(=O)c2ccc(-c3ccccc3)cc2)[C@@H](NC(=O)CC(C)C)c2cc(OCCCO)ccc2N1C(=O)c1ccccc1`: the composite z-score in [1] is 0.281; in experiment [2] it was 0.453; in experiment [3], 0.513; in [4], 0.252; in experiment [5] it was 0.249; in experiment [6] it was 0.376. The composite z-score in the experiment on Lefty1 came out at 0.369; in [8], 0.0794. Moreover, the z-score in experiment [7] is 1.23; in experiment [9] it was -0.228 (inactive).

Consider `C=C(/C(=C/C[C@@H](OC(C)=O)c1ccc(OCCO)cc1)c1cc(C(=O)OC)ccc1OC)C(C)C`, for which the composite z-score was determined as 1.81 in [1]; 0.999 in experiment [2]; 0.211 in experiment [3]; 0.665 in [4]; 0.776 in experiment [5]; 1.11 in experiment [6]. Moreover, the composite z-score with Lefty1 was found to be 1.36; in experiment [8] it was 0.85. The values for the z-score in experiment [7] and in [9] were 0.471 and -0.6 (inactive), respectively.

With `CC1(C)C(=O)C(c2ccccc2)=C2CN3C(=O)N(CCc4ccccc4)C(=O)C3(Cc3ccc(F)cc3)C=C21` (stereo not given), the composite z-score is 1.47 in [1]; 0.324 in [2]; -0.104 in [3]; -0.402 in experiment [4]; 0.0178 in experiment [5]; -0.979 in experiment [6]. Moreover, the composite z-score with Lefty1 was -0.784; in experiment [8] it was 0.432. Besides, the z-score in experiment [7] is -0.593; in [9] it was 0.907 (inactive).

As to `COC(=O)C1N=C(c2ccc(OCCCO)cc2)N(c2ccccc2)O1` (stereo not given), the composite z-score in experiment [1] was 1.91; in [2], 1.15; in experiment [3], -0.0976; in experiment [4], 0.992; in experiment [5], 1.33; in [6], 1.76. Further, the figures for the composite z-score (in the experiment on Lefty1; in experiment [8]) were 0.156 and 1.29, respectively. The z-score is 1.8 in experiment [7] and -7.36 (inactive) in experiment [9].

Take `[N-]=[N+]=NCc1ccccc1[C@@H]1OC(c2ccc(OCCCO)cc2)=N[C@]1(Cc1ccccc1N=[N+]=[N-])C(=O)N1CCCCC1`: the composite z-score is 1.97 in [1]; 1.24 in experiment [2]; 0.182 in experiment [3]; 0.816 in experiment [4]; 0.845 in experiment [5]; 0.483 in experiment [6]. Also, the composite z-score in the experiment with Lefty1 was determined as 0.082; in experiment [8], 0.756. The z-score in [7] is 0.909; in experiment [9], -1.61 (inactive).

For the compound `C=C[C@H](C)[C@H](OC(=O)Nc1ccc(OC)cc1)c1ccc(OCCO)cc1`, the composite z-score is -0.489 in experiment [1]; -0.653 in experiment [2]; 0.0457 in experiment [3]; -0.909 in [4]; -0.617 in [5]; -0.0943 in [6]. Moreover, the composite z-score in the experiment on Lefty1 is -0.431; in experiment [8], -0.647. The z-score in [7] is 0.927; in experiment [9], -6.74 (inactive).

As to `C#C[C@@H](CC)O[Si](C#CCCCC#N)(C(C)C)C(C)C`, the composite z-score is 2.55 in [1]; 0.0253 in experiment [2]; 0.278 in [3]; -0.014 in [4]; -0.295 in experiment [5]; 0.895 in [6]. Besides, the composite z-score is 0.232 with Lefty1 and -0.0711 in experiment [8]. In addition, the z-score in experiment [7] was 0.168; in experiment [9], -0.732 (inactive).

Consider `C=C(/C(=C/C[C@@H](OC(C)=O)c1ccc(CO)o1)c1cc(C(=O)OC)ccc1OC)C(C)C`, for which the composite z-score in [1] was found to be 1.54; in experiment [2], 0.659; in experiment [3] it was 0.571; in [4] it was 0.0384; in experiment [5], 0.913; in experiment [6], 0.682. The composite z-score in the experiment on Lefty1 is 0.564; in [8] it was 0.427. The z-score is -0.237 in experiment [7] and -3.52 (inactive) in experiment [9].

Consider `COCCOC(=O)N1C(=O)[C@@]2(c3cc(C#CCNC(N)=O)ccc31)[C@H](c1ccc(O)cc1)N1[C@H](c3ccccc3)[C@H](c3ccccc3)OC(=O)[C@H]1[C@@H]2C(=O)N1CCN(c2ncccn2)CC1`, for which the composite z-score is 1.22 in experiment [1]; 1.2 in experiment [2]; 0.634 in [3]; 0.865 in experiment [4]; 0.902 in [5]; 0.671 in [6]. Besides, the composite z-score with Lefty1 was 0.707; in [8], 0.991. Also, the z-score was -1.91 in [7] and -0.391 (inactive) in [9].

As for `COC(=O)[C@@]1(Cc2ccc(OC)cc2)[C@H]2c3cc(C(=O)N4CCCC4)n(Cc4ccc(S(C)(=O)=O)cc4)c3C[C@H]2CN1C(=O)c1ccccc1`, the composite z-score in experiment [1] was 0.486; in experiment [2], 1.26; in experiment [3], 0.721; in experiment [4] it was 0.996; in experiment [5] it was 0.0078; in [6], -0.184. For the same compound, the composite z-score in the experiment on Lefty1 was -0.0956; in [8], 0.479. For the same compound, the z-score was 1.26 in experiment [7] and 0.922 (inactive) in [9].

Consider `O=C1C2C=CC(C(O)c3ccco3)N(Nc3ccccc3)C2C(=O)N1c1ccccc1` (stereo not given), for which the composite z-score in experiment [1] is -0.317; in experiment [2] it was 0.556; in experiment [3], -0.0201; in [4] it was -1.58; in experiment [5] it was -0.118; in experiment [6], -1.21. For the same compound, the composite z-score with Lefty1 is -0.907; in experiment [8], 0.46. Further, the z-score in experiment [7] was 1.9; in experiment [9] it was 1.06 (inactive).

Take `C[C@]1(C(=O)O)c2ccccc2C(=O)N(Cc2ccc(OC(F)(F)F)cc2)[C@H]1c1ccc(CO)cc1`: the composite z-score in experiment [1] is 1.1; in [2], 0.409; in [3] it was 0.609; in [4], 0.0748; in experiment [5], -0.156; in experiment [6] it was -0.381. Moreover, the composite z-score is -0.685 in the experiment with Lefty1 and 0.596 in experiment [8]. Further, the z-score in [7] was 0.447; in [9], 0.0795 (inactive).

As for `COCCOC(=O)N1C(=O)[C@@]2(c3cc(C#CC4(O)CCCCCC4)ccc31)[C@H](c1ccc(OCCO)cc1)N1[C@H](c3ccccc3)[C@H](c3ccccc3)OC(=O)[C@H]1[C@@H]2C(=O)Nc1nc2ccccc2s1`, the composite z-score worked out at 1.08 in experiment [1]; 1.13 in experiment [2]; 0.2 in [3]; 0.688 in [4]; 1.27 in experiment [5]; 1.65 in experiment [6]. The composite z-score was found to be 1.38 with Lefty1 and 0.708 in experiment [8]. Moreover, the z-score in [7] is -2.33; in experiment [9] it was -2.55 (inactive).

On to `Cc1ccccc1C(O)C1C=CC2C(=O)N(c3ccccc3)C(=O)C2N1Nc1ccc([N+](=O)[O-])cc1` (stereo not given), for which the composite z-score stood at 1.48 in experiment [1]; 1.21 in [2]; 0.533 in experiment [3]; 1.01 in experiment [4]; 1.23 in experiment [5]; 1.06 in experiment [6]. Besides, the results for the composite z-score (in the experiment with Lefty1; in [8]) were 0.0122 and 0.515, respectively. Further, the z-score in [7] was -0.752; in [9], 1.18 (inactive).

With `CCCNC(=O)[C@@]1(Sc2ccc(C)cc2)CC(=O)N(C(C)C)[C@@H]1c1ccc(CO)cc1I`, the composite z-score in experiment [1] was -0.139; in [2], -0.435; in experiment [3] it was -0.288; in experiment [4] it was -0.678; in experiment [5], -1.21; in [6], -1.5. In addition, the figures for the composite z-score (with Lefty1; in experiment [8]) were -1.96 and -0.831, respectively. Besides, the z-score in experiment [7] was 0.794; in [9] it was -0.121 (inactive).

`CC(C)=CCCC(C)=CC(O)C1C=CC2C(=O)N(c3ccccc3)C(=O)C2N1Nc1ccccc1F` (stereo not given): the composite z-score was 1.55 in experiment [1]; 1.03 in [2]; 0.789 in experiment [3]; 0.988 in experiment [4]; 0.462 in experiment [5]; -0.617 in [6]. The composite z-score in the experiment with Lefty1 came to 0.278; in [8] it was 0.327. In addition, the z-score in experiment [7] is -0.4; in [9], 2 (inactive).
